Shown are actives, neighbours in structure and some others; about 7.8% of the full set was active somewhere.
HEK293 cAMP ctrl: counter-screen for TSHR agonists: cAMP increase in parental HEK293; parental HEK293 CNG cAMP sensor, membrane potential fluorescence; Potency, µM (doses to about 57.1 µM), usual class: activators; 73,000 compounds, 2.5% hits; also: nearly all actives have a fitted effect of over 55% in size
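Counterscreen for endogenous-receptor signalling: CNG-channel HEK 293 cells report cAMP rise by membrane depolarization. After 60 min dye equilibration with 100 uM RO 20-1724, compounds incubated 30 min before bottom-read fluorescence at 590 nm.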
Luciferase inh: firefly luciferase inhibition; P08659; 72,000 compounds, 2.2% hits; Potency, µM (top dose mostly 57.1 µM), most hits filed as inhibitors; purified firefly luciferase, luminescence, 8 min; also: nearly all actives have a fitted effect of over 40% in size
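qHTS concentration-response profiling: light output of P. pyralis luciferase with luciferin and 10 uM ATP, imidazole buffer pH 7.2. Read by luminescence after 8-min room-temperature incubation.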
TSHR agonist: activates the human thyroid stimulating hormone receptor; Potency, µM (doses to about 57.1 µM), most hits filed as activators; P16473; HEK293-CNG-TSHR cells (CNG channel as cAMP sensor), membrane potential dye, cAMP; AID 926; 73,000 compounds, 0.48% hits; active = well fitted activation curve with a large enough effect in the main read-out, with a control signal flat, not every such curve was filed as active; inconclusive = small, poorly fitted or top-dose-only effect, or a change in a side signal; inactive = no such curve, though single readings can be large or run the other way; reference of the percent scale not stated here;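 also: the control signal comes from parental cells without the receptor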
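cAMP rise detected as CNG-channel membrane depolarization by fluorescent dye (emission 590 nm), 30 min after compound, following 60 min dye loading containing 100 uM RO 20-1724 at room temperature. Cells: TSHR/CNG HEK 293, with parental CNG HEK 293 as control.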
Tau fil binding: tau filament binding; P10636; recombinant tau filaments, thioflavin S fluorescence, 15 h; filaments grown with octadecylsulfate alongside compound; Potency, µM (top dose mostly 57.1 µM); 71,000 compounds, 2% hits;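 also: actives lower thioflavin S fluorescence by blocking filaments or displacing dye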
Target sequence (P10636 whole entry, looked up): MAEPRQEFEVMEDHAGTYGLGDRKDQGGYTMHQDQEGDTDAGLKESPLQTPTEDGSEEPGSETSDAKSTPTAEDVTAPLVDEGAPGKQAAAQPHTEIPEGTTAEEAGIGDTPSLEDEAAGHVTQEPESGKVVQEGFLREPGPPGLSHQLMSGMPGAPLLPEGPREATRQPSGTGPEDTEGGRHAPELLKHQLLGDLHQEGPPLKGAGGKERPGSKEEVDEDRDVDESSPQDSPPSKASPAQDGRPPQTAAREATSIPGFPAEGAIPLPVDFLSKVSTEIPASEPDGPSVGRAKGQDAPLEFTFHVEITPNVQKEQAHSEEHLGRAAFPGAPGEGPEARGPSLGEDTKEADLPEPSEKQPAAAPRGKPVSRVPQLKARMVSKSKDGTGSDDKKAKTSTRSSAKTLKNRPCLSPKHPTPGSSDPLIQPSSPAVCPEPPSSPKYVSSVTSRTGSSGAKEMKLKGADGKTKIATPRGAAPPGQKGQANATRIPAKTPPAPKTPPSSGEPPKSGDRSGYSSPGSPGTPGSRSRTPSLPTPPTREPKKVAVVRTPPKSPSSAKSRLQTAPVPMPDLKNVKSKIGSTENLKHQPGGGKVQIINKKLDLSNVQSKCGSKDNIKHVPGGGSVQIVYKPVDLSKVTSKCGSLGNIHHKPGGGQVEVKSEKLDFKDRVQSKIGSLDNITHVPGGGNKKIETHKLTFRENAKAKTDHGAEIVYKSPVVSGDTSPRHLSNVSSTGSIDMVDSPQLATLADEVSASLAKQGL
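Read-out: ThS fluorescence, 450 nm excitation/510 nm emission; lower signal marks blocked filament formation or displaced dye. Tau at 1 uM with 30 uM ODS, 10 uM ThS, 5 mM DTT, 100 mM NaCl, 10 mM HEPES pH 7.4; 15 h, 37 C.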
Bst PK mod: pyruvate kinase (B. stearothermophilus) modulation. purified pyruvate kinase, luminescence ATP production; ribose 5-phosphate activator present at AC10. Potency, µM. 51,000 compounds, 1.2% hits; in the data active = potency below about 11 µM; inconclusive = mostly about 12 µM to 25 µM;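 the screen sought inhibitors and activators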
15-hLO inh: 15-hLO (ALOX15) enzyme inhibition. P16050. purified 15hLO-1, xylenol orange hydroperoxide absorbance. Potency, µM (doses to about 57.1 µM), usual class: inhibitors. 74,000 compounds, 1.4% hits; also: nearly all actives have a fitted effect of over 55% in size
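Compounds were preincubated 15 min at room temperature with 40 nM purified human enzyme (25 mM Hepes pH 7.5, 0.01% Triton X-100); 50 uM arachidonic acid reacted 6 min. Fe-xylenol orange detection, 30 min, absorbance ratio 573/405 nm.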
A number is an active result; n = inactive; u = inconclusive; x = no result given; [ ] = remark or other dose. Unless noted, calls follow the shape of the dose curve; as a rule, active = well fitted curve in the direction sought with a large enough effect; inconclusive = small, poorly fitted or top-dose-only effect, or another doubt; inactive = no such curve, though single readings can be large; an effect the other way counts as inactive or inconclusive.

SMILES | HEK293 cAMP ctrl | Luciferase inh | TSHR agonist | Tau fil binding | Bst PK mod | 15-hLO inh
CCN(CC)CCCCC1CCN(CC(=O)N2c3ccccc3C(=O)Nc3cccnc32)CC1 | n | x | n | x | x | u
CCOC(=O)c1cc(-c2ccc3c(c2)OCCO3)nc2c1c(C)nn2CCC#N | 20µM | n | u | n | x | n
CC(C)CN=C(N)N=C(N)N | n[11.4 µM] | n[11.4 µM] | n[11.4 µM] | n[11.4 µM] | x | n[11.4 µM]
CN(C)c1cc(NC(=O)CN2CCOCC2)c2ccccc2n1 | 20µM | n | u | n | x | n
O=c1ccsn1Cc1ccccc1 | n | 20µM | n | n | n | u
CCOC(=O)c1c(N2C(=O)C3C4C=CC(O4)C3C2=O)sc2c1CCCC2 (stereo not drawn) | u | n | u | n | x | 7.9µM
COc1ccc(OC)c(S(=O)(=O)n2ccnc2)c1 | n | n | n | n | x | n
COc1ccc(OC)c(C(=O)COC(=O)c2c(OC)cccc2OC)c1 | n | n | n | n | n | n
Cc1[nH]n2c(=O)c3c(nc2c1-c1ccc(Cl)cc1)CCC3 | n | n | n | n | n | n
Cc1c(C(=O)N2CCOCC2)sc2nc(-c3ccccc3)cn12 | n | n | n | n | x | n
COc1ccccc1N1CCN(c2ccc(-c3ccccc3)nn2)CC1 | u | 0.63µM | u | u | 1.6 | n
Cn1c(SCC(=O)NCc2ccco2)nc2ccccc2c1=O | n | n | n | n | n | n
CC(=O)OC1CC[C@@]2(C)C3=CC(=O)[C@]4(C)C(CC5OC6(OCC(C)CC6Br)C(C)C54)C3CC[C@H]2C1 (stereo partly drawn) | x | x | x | x | x | n
COc1cc2c(cc1OC)-c1cc(NC3CCCCCC3)nc(=O)n1CC2 | n | n | 10µM | n | n | n
CC(C)CC(c1nnnn1Cc1ccco1)N1CCN(c2cccc(Cl)c2)CC1 (stereo not drawn) | 10µM | n | u | n | n | n
NCCC[C@@H](CC(=O)N[C@@H]1CCCC[C@H]1C(=O)N[C@H](CC(=O)N[C@@H](CCC(=O)O)CC(=O)O)Cc1ccccc1)NC(=O)C[C@H](Cc1ccccc1)NC(=O)[C@@H]1CCCC[C@H]1N | 0.032µM | x | u | n | x | x
O=C1C(=C(O)c2ccccc2)C(=O)c2ccccc21 | n | n | n | u | x | n
CC(=O)Nc1nc(-c2ccccc2)nc(-c2ccccc2OC(C)=O)n1 | u | n | u | 1.3µM | x | 16µM
CCC[C@@H]1C[C@@]1(CCC)C(NC(=O)OCc1ccccc1)c1ccc(-c2ccccc2)cc1 (stereo partly drawn) | n | x | n | n | x | x
Cc1noc(C(=O)Nc2ccc3c(c2)OCO3)c1Cl | n | 13µM | n | 10µM | x | n
O=C1c2ccccc2C(=O)c2c(Nc3ccc4c5c(cccc35)C(=O)c3ccccc3-4)cccc21 | n[11.4 µM] | n[11.4 µM] | n[11.4 µM] | n[11.4 µM] | x | n[11.4 µM]
Cc1nc(NCc2ccccc2)c2nc(-c3ccccc3)n(CCN3CCOCC3)c2n1 | 32µM | x | u | n | x | 20µM
O=C(COC(=O)c1ccccc1NC(=O)c1ccco1)Nc1ccc2c(c1)OCO2 | u | n | u | n | n | n
COC(=O)C1=C(C)Nc2ccc(C)cc2S1 | n | n | n | 20µM | x | 10µM
O=C(c1cnn2ccccc12)N(Cc1ccco1)C1CCCC1 | n | n | n | n | x | n
SMILES | HEK293 cAMP ctrl | Luciferase inh | TSHR agonist | Tau fil binding | Bst PK mod | 15-hLO inh
Cc1cc(OCCNCCO)cc(C)c1Cl | n | x | x | x | x | n
O=C(CN1CCOc2ccccc21)NC1CCN(Cc2ccccc2)CC1 | n | n | n | 13µM | x | n
Cc1ccc(OCc2nc(C#N)c(NCc3ccc4c(c3)OCO4)o2)cc1 | 16µM | n | u | n | n | n
CCN1CCN(S(=O)(=O)c2ccc3[nH]c(=O)oc3c2)CC1 | 31.6µM | n | u | n | x | n
CC(C)(c1cc(Br)c(OCC(Br)CBr)c(Br)c1)c1cc(Br)c(OCC(Br)CBr)c(Br)c1 (stereo not drawn) | n | x | n | n | x | n
O=S(=O)(NCCN1CCCC1)c1cccc2cccnc12 | u | n | u | u | x | 10µM
Cc1ccccc1-c1ccc(Nc2ccc(N3CCOCC3)cc2)nn1 | n | n | n | 15.8µM | n | n
CCn1cc(C2=NOC(C(=O)Nc3ccc4c(c3)OCO4)C2)c(C)n1 (stereo not drawn) | 1µM | x | u | x | x | n
N#Cc1sc2nc(-c3ccccc3)cc(-c3ccco3)c2c1N | n | n | n | 2.5µM | u | 4µM
Cc1ccc(-n2nnnc2SCC(=O)NCCC2=CCCCC2)c(C)c1 | 32µM | n | u | n | n | 32µM

Assay outcomes as filed in PubChem.
